This is a sample that favours compounds with a hit; in the whole collection about 2.4% have one here.
D2 ag-1: agonists of human D2 dopamine receptor; P14416; HEK293 T-REx D2 cells, calcium flux agonist mode; activation, % at 2 µM; hit rate 0.53% among 340,000;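 active = activation over 3 SD above normal in the single-dose calcium agonist read, cut at about 30% in these data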
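HEK293 Trex D2 cells, tetracycline-induced, o/n 30 C 5% CO2; no-wash Ca dye, RT 30–90 min; 10-cycle baseline, 23 nl cpd added, kinetic Ca read 180 s; agonist hits = positive Ca response.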
D2 PAM-1: positively modulates the human D2 dopamine receptor allosterically; P14416; HEK293 T-REx D2, calcium flux, EC20 dopamine potentiation; potentiation, % at 10 µM; hit rate 0.34% among 340,000;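 active = potentiation over 3 SD above the plate norm, cut at about 30% in these data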
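Potentiation of an EC20 dopamine calcium response measured kinetically over 180 s, after a preceding 180 s compound-only read flagging agonists. Cells: inducible Hek293 Trex D2 line, 4000/well, cultured overnight at 30 C before dye loading.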
D2 PAM-2: human D2 receptor positive allosteric modulation. P14416. potentiation, % (no concentration beside the values). hit rate 0.23% among 360,000. AID 624464. DiscoveRx D2 beta-arrestin cells, luminescence, 90 min; 100% = 57 uM dopamine signal; in the data active = potentiation above about 50%; inconclusive = mostly about 30% to 49%
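D2 cells co-treated with compound plus 50 nM dopamine (EC20) for 90 min at 37 deg C to detect potentiation. Beta-arrestin recruitment was read as enzyme-fragment luminescence after 1 h at ambient temperature. Full response was set by 57 uM dopamine.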
D2 ag-2: agonists of human D2 dopamine receptor (beta-arrestin). P14416. AID 624465. DiscoveRx PathHunter D2 beta-arrestin, luminescence, 90 min; 100% = 57 uM dopamine signal. hit rate 0.084% among 360,000. activation, % (no concentration beside the values); in the data active = activation above about 40%; inconclusive = between about 15% and that limit
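DiscoveRx PathHunter D2 beta-arrestin cells (2,100/well) attached overnight, then compound-stimulated 90 min at 37 C in HBSS/10 mM HEPES/0.1% Tween-20 buffer; beta-galactosidase complementation read by luminescence after 1 h at ambient temperature. Dopamine 57 uM final (EC100) as control.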
D2 antagonist: antagonists of human D2 dopamine receptor. inhibition, % at 10 µM. P14416. AID 485344. HEK293 TREx D2 cells, calcium flux, dopamine EC80. hit rate 2% among 340,000; in the data active = inhibition above about 30%; inactive = below that, where a call was filed
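Calcium flux kinetic readout in an inducible HEK293 TREx D2 line plated overnight at 30 C. After 180 s compound exposure, an EC80 dopamine challenge follows with another 180 s kinetic read to detect antagonism.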
D3 ag: activates human D3 dopamine receptor beta-arrestin recruitment | hit rate 4% among 2,300 | Potency, µM (highest dose often 76.9 µM), most hits filed as activators | shares compounds with D2 ag-1 | DiscoveRx D3 beta-arrestin cells, luminescence, 90 min; note: nearly all actives have a fitted effect of over 70% in size
Target sequence (P35462 whole entry, looked up): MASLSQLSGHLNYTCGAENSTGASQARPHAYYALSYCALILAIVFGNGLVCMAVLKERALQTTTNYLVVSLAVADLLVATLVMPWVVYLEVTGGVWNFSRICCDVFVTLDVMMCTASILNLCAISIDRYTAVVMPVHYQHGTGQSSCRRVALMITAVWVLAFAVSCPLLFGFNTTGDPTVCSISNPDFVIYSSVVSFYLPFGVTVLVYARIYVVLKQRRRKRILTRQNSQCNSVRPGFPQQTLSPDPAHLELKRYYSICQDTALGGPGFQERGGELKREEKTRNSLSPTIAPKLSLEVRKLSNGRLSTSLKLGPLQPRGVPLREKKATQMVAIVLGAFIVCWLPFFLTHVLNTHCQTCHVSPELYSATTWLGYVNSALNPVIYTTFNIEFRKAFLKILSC
D2 ag-3: activates human D2 dopamine receptor in D3 counterscreen; shares compounds with D2 ag-1; DiscoveRx PathHunter D2 beta-arrestin, luminescence, 90 min; response scale: percent relative to full dopamine signal; Potency, µM (titrated, usually from 76.9 µM), most hits filed as activators; hit rate 5.9% among 2,300; AID 720507; note: nearly all actives have a fitted effect of over 70% in size
Of the large screens only hits and unclear results are named; the others gave an inactive call (follow-up assays come after a bar, where shown); ! = a repeat was not active. Unless noted, calls come from the whole dose curve; as a rule, active = well fitted activation curve with a large enough effect; inconclusive = small, poorly fitted or top-dose-only effect; inactive = flat fitted curve, though single readings scatter.

CCN(CC)C(=O)COC(=O)C1CCN(S(=O)(=O)c2ccc3c(c2)OCCO3)CC1	none | D3 ag inactive | D2 ag-3 inactive
CCOc1ccc(-c2nc(CSCC(=O)NC3CCN(Cc4ccccc4)CC3)c(C)o2)cc1	none (no result: D2 ag-1, D2 PAM-1, D2 antagonist)
CCC(=NCCc1ccccc1)C1=C(O)CCC1=O	D2 ag-1 49.4 | D3 ag inactive | D2 ag-3 inactive
Cn1c(=O)cc(SCC(=O)NCCCN2CCN(c3ccccc3F)CC2)c2ccccc21	D2 ag-1 75, D2 ag-2 inconclusive, D2 antagonist 92 | D3 ag inactive | D2 ag-3 inconclusive
Nc1cc([N+](=O)[O-])ccc1Nc1ccccc1	none
O=C(OCCc1cc2ccccc2c(=O)o1)c1ccc(C(F)(F)F)cc1	none | D3 ag inactive | D2 ag-3 inactive
Cc1cc(C2=NNC(=NCCc3ccccc3)SC2)c(C)n1CC1CCCO1 (centres undefined)	none | D3 ag inactive | D2 ag-3 inactive
CN=c1scc(-c2ccc([N+](=O)[O-])cc2)n1/N=C/c1ccco1	none
N#Cc1ccsc1NC(=O)CN1CCN(c2ccccn2)CC1	D2 ag-1 41, D2 ag-2 inconclusive, D2 antagonist 31 | D3 ag inconclusive | D2 ag-3 inconclusive
CC(C)c1ccc(NC(=S)N(C)CCc2ccccn2)cc1	D2 antagonist 36 | D3 ag inactive | D2 ag-3 inactive
CCN(C#N)c1nc(NC(C)C)nc(NC(C)(C)C)n1	D2 ag-1 40.2 | D3 ag inactive | D2 ag-3 inactive
CCOCCOC(=O)c1ccc2c(c1)N(Cc1ccccc1C#N)C(=O)c1ccccc1S2(=O)=O	none (no result: D2 PAM-2, D2 ag-2, D2 antagonist)
CCOc1cc(CNCCc2ccc(S(N)(=O)=O)cc2)ccc1OCc1ccc(Cl)cc1	D2 antagonist 65 | D3 ag inconclusive | D2 ag-3 inconclusive
CN1C/C(=C/c2ccsc2)C(=O)/C(=C/c2ccsc2)C1	D2 ag-1 69, D2 antagonist 44 | D3 ag inactive | D2 ag-3 inactive
Cc1ccc(S(=O)(=O)N2CCN(C(=O)COC(=O)CSc3cc(C)ccc3C)CC2)c(C)c1	none | D3 ag inactive | D2 ag-3 inactive
Cc1ccc(C)n1CCN1CCN(C(=O)c2ccco2)CC1	none | D3 ag inactive | D2 ag-3 inactive
COc1ccc2c(c1)NC(c1cccnc1)=NC(c1ccc(F)cc1)=N2	none (no result: D2 PAM-2, D2 ag-2, D2 antagonist)
COc1ccc(CCNC(=O)CSc2nnc(-c3ccc(C)cc3)c(-c3ccc(C)cc3)n2)cc1OC	none (no result: D2 ag-1, D2 PAM-2, D2 ag-2, D2 antagonist)
Cn1c(=O)c2sccc2n2c(CCCC(=O)Nc3ccc(F)c(F)c3)nnc12	none (no result: D2 PAM-2, D2 ag-2, D2 antagonist)
O=c1[nH]c(CN2CCN(c3ccccc3)CC2)nc2scc(-c3ccccc3)c12	D2 antagonist 31.9 | D3 ag inconclusive | D2 ag-3 inactive
CCC(=O)N1CCc2cc(S(=O)(=O)NC(CC(C)C)C(=O)Nc3cc(C)ccc3OC)ccc21 (centres undefined)	none (no result: D2 PAM-2, D2 ag-2, D2 antagonist)
CCOC(=O)C(NCCc1ccccc1)(NC(=O)CC)C(F)(F)F (centres undefined)	none | D3 ag inactive | D2 ag-3 inactive
CC(C)CC(=O)n1sc(NC(=O)c2ccccc2)nc1=O	none
CN1C/C(=C\c2ccc(N3CCOCC3)cc2)C(=O)/C(=C/c2ccc(N3CCOCC3)cc2)C1	none | D3 ag inactive | D2 ag-3 inactive
CC(=O)N1C(O)CC(C)N1c1ccccc1 (centres undefined)	none | D3 ag inactive | D2 ag-3 inactive
Cc1cc(C(=O)NCC2CCCCC2)ccc1[N+](=O)[O-]	none (no result: D2 PAM-1)
O=C(Nc1nnc(S(=O)(=O)N2CCOCC2)s1)c1ccccc1Cl	D2 ag-1 52! | D3 ag inactive | D2 ag-3 inactive
COc1ccc(NC(=O)CCN2CCN(c3ccc(F)cc3)CC2)cc1	D2 ag-1 64.7, D2 antagonist 76.8 | D3 ag inactive | D2 ag-3 inactive
Cc1ccc(C)c(NC(=O)CSc2c3c(nc4ccc(Cl)cc24)CCCC3)c1	none (no result: D2 PAM-2, D2 ag-2, D2 antagonist)
CCc1cccc(NC(=O)CN(C)S(=O)(=O)c2ccc3c(c2)n(C)c(=O)c(=O)n3C)c1	none (no result: D2 PAM-2, D2 ag-2, D2 antagonist)
Cc1ccc(-c2c(C(=O)N/N=C/c3cccs3)nnn2-c2nonc2N)cc1	none (no result: D2 ag-1, D2 antagonist) | D3 ag inactive | D2 ag-3 inactive
Cc1ccc(NC(=S)Nc2ccc3[nH]c(=O)[nH]c3c2)cc1C	none
O=C(/C=C/c1ccccc1Cl)N(c1ccccn1)C1CCCCC1	D2 ag-1 77, D2 ag-2 inconclusive, D2 antagonist 99 | D3 ag inactive | D2 ag-3 inconclusive
O=C(c1ccco1)N1CCN(CC(O)COc2ccc(Br)cc2)CC1 (centres undefined)	D2 ag-1 76, D2 antagonist 77 | D3 ag inconclusive | D2 ag-3 inconclusive
O=c1oc2ccccc2cc1-c1nc2c(s1)CCc1ccccc1-2	D2 PAM-2 inconclusive
c1ccc(CCN=C2CCCc3c2[nH]c2ccccc32)cc1	D2 ag-1 76.5, D2 antagonist 58.1 | D3 ag inconclusive | D2 ag-3 inconclusive
CN(C)S(=O)(=O)c1cccc(NC(=S)NCCc2ccccn2)c1	none
COC(=O)c1ccc(C(=O)NC(=S)Nc2nc3c(s2)CCCC3)cc1	none (no result: D2 ag-1, D2 PAM-1, D2 antagonist)
COc1ccc(CC2CC(=O)N(c3ccc(C)cc3)C2=O)cc1 (centres undefined)	none
CCOC(=O)N1CCc2c(sc3c2c(=O)n(CCc2ccccc2)c(=O)n3Cc2c(F)cccc2Cl)C1	none (no result: D2 PAM-2, D2 ag-2, D2 antagonist)
COc1cc(NC(=O)CCc2nc3cccnc3n2Cc2cccs2)cc(OC)c1OC	none (no result: D2 PAM-2, D2 ag-2, D2 antagonist)
O=C(c1ccccc1F)N1CCN(S(=O)(=O)c2ccc3c(c2)OCCO3)CC1	none
Cn1cccc1-c1cc(C(=O)N/N=C/c2ccc([N+](=O)[O-])cc2)[nH]n1	none
CCc1nnc(NC(=O)c2ccc(-c3ccc(C(C)=O)cc3)o2)s1	none | D3 ag inactive | D2 ag-3 inactive
O=C1C(Nc2ccccc2)=C/C(=N/S(=O)(=O)c2cccs2)c2ccccc21	none
O=C(OCCc1cc2ccccc2c(=O)o1)c1cccc(Br)c1	none | D3 ag inactive | D2 ag-3 inactive
COc1ccccc1C(=O)Nc1cc2c(cc1N1CCCCC1)n(C)c(=O)n2C	none (no result: D2 ag-1, D2 PAM-2, D2 ag-2, D2 antagonist)
Clc1ccc(OCCCCCN2CCCC2)c(Br)c1	none

Screening data (PubChem BioAssay)
